Bioassay records (PubChem BioAssay)
Only some compounds are listed: those with a hit (about 12% of all), similar ones and a draw of the others.
BAZ2B block = BAZ2B (human) inhibition | Q9UIF8 | AlphaScreen BAZ2B-H3K14Ac peptide displacement | Potency, µM (highest dose often 114 µM), inactives show at the top dose activity change, negative = inhibition, hits mostly inhibitors | actives 4.4% (n = 360,000); also: % is scaled to controls: 0 for no effect and ±100 for the full control effect; nearly all actives have a fitted effect of over 60% in size
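AlphaScreen displacement: compounds (up to 110uM) incubated 30 min at room temperature with a preformed 50 nM BAZ2B/50 nM biotinylated H3K14Ac peptide complex in PBS pH 7.4 with Tween-20. Donor and acceptor beads at 10 ug/mL final added, 20 min light-protected before reading.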
JMJD2A Tudor = JMJD2A Tudor domain (human) inhibition | Potency, µM (titrated, usually from 114 µM), for the others: at the top dose activity change, negative = inhibition, actives largely listed as inhibitors | actives 4.4% (n = 390,000) | O75164 | AlphaScreen JMJD2A-Tudor / H3K4me3 peptide binding; also: % is scaled to controls: 0 for no effect and ±100 for the full control effect; nearly all actives have a fitted effect of over 50% in size
Target sequence (O75164 whole entry, looked up, the tested form may be a part): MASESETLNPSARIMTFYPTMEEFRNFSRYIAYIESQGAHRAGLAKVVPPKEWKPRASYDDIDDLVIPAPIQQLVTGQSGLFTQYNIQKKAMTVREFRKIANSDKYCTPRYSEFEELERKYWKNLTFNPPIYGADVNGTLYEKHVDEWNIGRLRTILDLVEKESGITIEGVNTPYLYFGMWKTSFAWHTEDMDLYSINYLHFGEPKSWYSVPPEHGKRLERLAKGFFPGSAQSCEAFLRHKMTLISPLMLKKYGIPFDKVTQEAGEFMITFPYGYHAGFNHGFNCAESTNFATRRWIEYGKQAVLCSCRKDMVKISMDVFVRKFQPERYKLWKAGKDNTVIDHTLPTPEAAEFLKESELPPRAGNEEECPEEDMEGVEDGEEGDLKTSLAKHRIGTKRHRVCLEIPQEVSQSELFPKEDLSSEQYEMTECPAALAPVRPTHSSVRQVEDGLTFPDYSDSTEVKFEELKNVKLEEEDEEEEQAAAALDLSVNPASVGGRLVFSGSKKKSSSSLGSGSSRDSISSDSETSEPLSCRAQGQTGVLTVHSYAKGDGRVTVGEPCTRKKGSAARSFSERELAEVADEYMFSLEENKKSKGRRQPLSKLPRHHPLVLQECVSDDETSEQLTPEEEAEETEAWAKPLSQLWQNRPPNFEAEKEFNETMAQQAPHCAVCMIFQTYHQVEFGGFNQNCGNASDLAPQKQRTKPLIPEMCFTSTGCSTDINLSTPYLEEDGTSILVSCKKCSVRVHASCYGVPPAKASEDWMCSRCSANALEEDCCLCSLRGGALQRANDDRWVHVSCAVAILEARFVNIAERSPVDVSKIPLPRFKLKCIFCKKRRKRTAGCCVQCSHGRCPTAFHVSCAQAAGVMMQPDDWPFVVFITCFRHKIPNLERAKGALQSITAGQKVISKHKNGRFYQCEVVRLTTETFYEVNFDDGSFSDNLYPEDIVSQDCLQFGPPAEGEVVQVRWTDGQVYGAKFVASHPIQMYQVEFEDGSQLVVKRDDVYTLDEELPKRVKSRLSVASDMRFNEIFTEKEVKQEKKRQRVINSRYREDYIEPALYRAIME
G9a inh = inhibitors of human histone lysine methyltransferase G9a; AID 504332; actives 8.8% (n = 350,000); G9a H3K9 monomethylation, AlphaScreen, 2 h; Q96KQ7; Potency, µM (highest dose often 102 µM), for the others: at the top dose activity, negative = inhibition, actives largely listed as inhibitors; also: % is scaled to controls: 0 for no effect and ±100 for the full control effect; nearly all actives have a fitted effect of over 75% in size
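AlphaScreen read-out: biotin-H3K9 peptide (500 nM) methylation by 20 nM enzyme with 20 uM SAM, 2 h at room temperature after 15 min compound preincubation; anti-monomethyl H3K9 antibody plus donor/acceptor beads, 10 min dark.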
HP1b chromo inh = HP1-beta chromodomain-methylated histone interaction inhibition; P83916; AlphaScreen HP1-beta / biotin-H3K9me3 peptide binding; Potency, µM (highest dose often 114 µM), inactives show top-dose activity change, negative = inhibition, usual class: inhibitors; actives 0.56% (n = 390,000); AID 540317; also: nearly all actives have a fitted effect of over 70% in size
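HP1-beta protein (50 nM final) preincubated 30 min at room temperature with biotinylated H3(1-18)K9me3 peptide (50 nM) in PBS pH 7.4, 0.01% Tween-20, then compound added for 30 min. AlphaScreen streptavidin donor/nickel chelate acceptor beads (10 ug/mL final), 30 min dark, luminescence read.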
Sfp inh = inhibitors of Bacillus subtilis Sfp phosphopantetheinyl transferase | actives 3.5% (n = 310,000) | Biochemical Sfp PPTase activity, qHTS | Potency, µM, for inactives: largest response in the series, negative = inhibition, most hits filed as inhibitors | Q9F4F7 | AID 1490;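 also: the enzyme is Sfp with the accession as filed and its product quenches rhodamine fluorescence; 0% = enzyme reaction without inhibitor and -100% = no enzyme wells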
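Step 1, compound plus 15 nM Sfp-PPTase, 15 min, room temperature. Step 2, add rhodamine-CoA (5 uM) and BHQ-2-YbbR (12.5 uM). Step 3, read 525/598 nm fluorescence at 0 and 30 min.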
* hit, by the source's call; [ ] = remark or other dose. Calls follow the shape of the dose curve; as a rule, active = well fitted curve in the direction sought with a large enough effect; inconclusive = small, poorly fitted or top-dose-only effect, or another doubt; inactive = no such curve, though single readings can be large; an effect the other way counts as inactive or inconclusive. Potency is read from the fitted curve at half-maximal effect.

Cc1cccc(C)c1OCC(O)CN1CCN(c2ccccn2)CC1 (configuration not stated) was read as JMJD2A Tudor -13.5%, G9a inh inconclusive, HP1b chromo inh 21.9% and Sfp inh 16.8%.
For COc1ccc(-n2cc(CNCCc3ncc(C)[nH]3)c(-c3ccccc3Cl)n2)cc1 the results were BAZ2B block inconclusive, JMJD2A Tudor -28.0%, G9a inh 35.5µM*, HP1b chromo inh 29.7% and Sfp inh -5.2%.
`CN(CC(=O)Nc1ccccc1Cl)C(=O)c1cccc(-n2cccc2)c1` gave BAZ2B block inconclusive, JMJD2A Tudor -30.3%, G9a inh -4.4%[12.7 µM] and HP1b chromo inh -8.9%.
Screening C=C1CCN(C(Cc2ccccc2)C(=O)N2CCOCC2)S(=O)(=O)c2ccccc21 (configuration not stated) returned JMJD2A Tudor -3.4%, HP1b chromo inh 15.1% and Sfp inh 8.5%.
CCc1ccc(OC(=O)/C=C/c2ccco2)cc1 was read as BAZ2B block inconclusive, JMJD2A Tudor 79.7%, HP1b chromo inh -19.5% and Sfp inh -12.1%.
`CCOc1cc(CNCc2ccccn2)cc(Cl)c1OCC` gave BAZ2B block 50.1µM*, JMJD2A Tudor 56.2µM*, HP1b chromo inh 19.3% and Sfp inh 2.8%.
COc1ccc(N2C(=O)CC(SCCc3nc4ccccc4[nH]3)C2=O)cc1 (configuration not stated) was read as BAZ2B block -4.5%, JMJD2A Tudor -7.0%, HP1b chromo inh 30.0% and Sfp inh 8.7%.
Cc1ccc(C(=O)c2cc(C)sc2NC(=O)CN2CCN(C(=O)c3ccco3)CC2)cc1 was read as BAZ2B block inconclusive, JMJD2A Tudor inconclusive, G9a inh 31.6µM*, HP1b chromo inh inconclusive and Sfp inh inconclusive.
Screening Cc1[nH]c2ccc(C(=O)N3CCN(c4ccc(F)cc4)CC3)cc2c1C returned BAZ2B block 35.5µM*, JMJD2A Tudor 50.1µM*, G9a inh 79.4µM*, HP1b chromo inh -24.0% and Sfp inh 1.0%.
`Cc1onc(-c2ccccc2Cl)c1C(=O)NCCn1c(C)cc2ccccc21` gave BAZ2B block -9.3%, JMJD2A Tudor -23.9%, G9a inh 50.1µM*, HP1b chromo inh 15.7% and Sfp inh 8.2%.
COc1ccc(NC(=O)CN2C(=O)C(=O)N(C3CCCC3)C2=O)c(OC)c1 was read as JMJD2A Tudor -23.8% and HP1b chromo inh 23.5%.
CCNc1ccccc(-c2ccc3ccccc3n2)c1=O was read as BAZ2B block -2.6%, JMJD2A Tudor -6.1%, G9a inh 21.4%[59 µM], HP1b chromo inh 12.2% and Sfp inh inconclusive.
Screening Cn1c(Oc2ccc(F)cc2)nc2c1c(=O)n(Cc1ccccc1Cl)c(=O)n2C returned BAZ2B block inconclusive, JMJD2A Tudor -19.9%, G9a inh inconclusive and HP1b chromo inh 2.4%.
`COc1ccccc1C(=O)NNC(=O)C(=O)NC(C)(C)C` gave BAZ2B block 89.1µM*, JMJD2A Tudor -10.1%, G9a inh -21.5%, HP1b chromo inh 55.8% and Sfp inh -7.1%.
Screening Cc1cc(CC(=O)O)c(C)n1-c1ccc(Cl)cc1 returned G9a inh -43.4%[12.7 µM] and Sfp inh -14.8%.
For CSc1nnc(N2C(=O)C(O)=C(C(=O)c3ccco3)C2c2ccccc2)s1 (configuration not stated) the results were BAZ2B block inconclusive, JMJD2A Tudor inconclusive, G9a inh 39.8µM*, HP1b chromo inh -0.8%[57 µM] and Sfp inh -23.1%.
Screening Cc1nnc(NC(=O)c2ccc(S(=O)(=O)N(C)Cc3ccccc3)cc2)o1 returned BAZ2B block 79.4µM*, JMJD2A Tudor inconclusive, G9a inh -1.5%, HP1b chromo inh 42.7% and Sfp inh 29.3%.
CC1(C)CC(=O)C(C(C2=C(O)CC(C)(C)CC2=O)c2cccnc2)C(=O)C1 (configuration not stated) was read as BAZ2B block 27.5%, JMJD2A Tudor -17.2%, G9a inh 50.1µM*, HP1b chromo inh 61.3% and Sfp inh 4.8%.
CCN(CC)CCN1C(=O)C(O)=C(C(=O)c2cc3ccccc3o2)C1c1cccnc1 (configuration not stated) was read as BAZ2B block -1.5%, JMJD2A Tudor -19.9%[11.4 µM], G9a inh 89.1µM*, HP1b chromo inh 49.6% and Sfp inh 5.7%.
For CC(=O)c1ccc(N2CCN(C(=O)c3ccc4[nH]c(C)c(C)c4c3)CC2)cc1 the results were JMJD2A Tudor inconclusive and HP1b chromo inh -13.9%.
O=C(c1ccc(S(=O)(=O)N2CCCC2)cc1)N(c1ccc(F)cc1)C1C=CS(=O)(=O)C1 (configuration not stated) was read as BAZ2B block 1.0%, JMJD2A Tudor -5.9%, G9a inh 118.0%, HP1b chromo inh 34.7% and Sfp inh 18.7%.
`O=c1ccc(Cl)n[nH]1` gave BAZ2B block -2.7%, JMJD2A Tudor 1.4%, G9a inh 20.5%[12.7 µM], HP1b chromo inh 29.8% and Sfp inh 14.2%.
For Nc1nonc1C(=O)NCCNC(=O)c1cccc(Cl)c1 the results were BAZ2B block 3.4%, JMJD2A Tudor -11.3%, G9a inh 10.8%, HP1b chromo inh 46.6% and Sfp inh 4.3%.
Screening C=CC[C@@H]1C=C[C@H](O/N=C(\C)CCN2CCCc3nc(C)c(C)cc32)[C@H](CO)O1 returned Sfp inh 6.7%.
For COC(=O)c1ccc2nc(NC(=O)CSCC(=O)OCC(=O)c3ccccc3)sc2c1 the results were BAZ2B block -8.5%, JMJD2A Tudor inconclusive, G9a inh 7.94µM*, HP1b chromo inh 29.8% and Sfp inh -13.6%.
For CCc1ccc2c(c1)c(N=NC1=NC(=O)CS1)c(O)n2CC the results were BAZ2B block 50.1µM*, JMJD2A Tudor inconclusive, G9a inh -17.1%[0.501 µM], HP1b chromo inh -6.6% and Sfp inh -24.3%.
For CCc1ccc(-c2nc(CS(=O)CC(=O)NC3CCCCCC3)c(C)o2)cc1 (configuration not stated) the results were BAZ2B block -24.5%, JMJD2A Tudor -22.2%, HP1b chromo inh 19.9% and Sfp inh 50.1µM*.
Nc1cccc(-c2c[nH]c3ncc(-c4cccnc4)cc23)c1 was read as JMJD2A Tudor 17.8µM* and HP1b chromo inh 3.4%.
